# Data: PubChem BioAssay (NCATS)
# Unmarked numbers belong to inactive results. Results filed as inconclusive are left out. Where a call stands in place of a potency, no number is given. Active and inactive are the calls of the source. Calls follow the shape of the dose curve; as a rule, active = well fitted curve in the direction sought with a large enough effect; inconclusive = small, poorly fitted or top-dose-only effect, or another doubt; inactive = no such curve, though single readings can be large; an effect the other way counts as inactive or inconclusive.
# Target: Cytochrome P450 2C19 (Homo sapiens) (UniProt P33261)
# Test: qHTS Assay for Inhibitors and Substrates of Cytochrome P450 2C19 (AID 899); also: nearly all actives have a fitted effect of over 60% in size; also: potency is read from the fitted curve at half-maximal effect
# Conditions: recombinant CYP2C19, luciferin-H EGE luminescence; series mostly up to 57.1 µM
# Method in brief: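 5nM enzyme + 10uM Luciferin-H EGE (=KM), 50mM KPO4; cpd pin-transferred, 10 min 37C; NADPH regen, 60 min 37C; stopped w/ luciferin detection reagent, 20 min; luminescence. Normalized to 57uM ketoconazole (AC100).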
# Chain of Cytochrome P450 2C19 (Homo sapiens) (P33261 whole entry, looked up): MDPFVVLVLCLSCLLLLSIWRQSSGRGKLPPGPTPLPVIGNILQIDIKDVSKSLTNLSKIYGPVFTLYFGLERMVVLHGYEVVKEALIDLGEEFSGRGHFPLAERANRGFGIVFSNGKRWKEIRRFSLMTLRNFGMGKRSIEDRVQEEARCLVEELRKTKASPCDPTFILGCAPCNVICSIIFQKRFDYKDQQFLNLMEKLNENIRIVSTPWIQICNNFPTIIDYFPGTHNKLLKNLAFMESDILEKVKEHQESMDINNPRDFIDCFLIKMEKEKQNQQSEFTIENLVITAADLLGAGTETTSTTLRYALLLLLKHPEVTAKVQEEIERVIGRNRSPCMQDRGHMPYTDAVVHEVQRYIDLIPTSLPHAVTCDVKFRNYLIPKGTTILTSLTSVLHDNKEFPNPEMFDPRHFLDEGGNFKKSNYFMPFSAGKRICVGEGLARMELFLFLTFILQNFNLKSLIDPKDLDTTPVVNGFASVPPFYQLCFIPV
SMILES,Potency,"activity, negative = inhibition"
Cc1ccc(C(=O)O[C@@H](C(=O)O)[C@@H](OC(=O)c2ccc(C)cc2)C(=O)O)cc1 (tested in a mixture with another compound),inactive,–
N[C@H](CCC(=O)N[C@H](CSN=O)C(=O)NCC(=O)O)C(=O)O,1.58 µM (active),–
C[C@@H]1OC=C2[C@@H](O)[C@H]3O[C@H]3C(=O)[C@@]23[C@H]1[C@H]1C2=C([C@@H](O)[C@H]4O[C@@H]4C2=O)[C@@H]3O[C@@H]1C,–,53.9% [at 11.4 µM]
C=C(CO)[C@H]1Cc2c(ccc3c2O[C@H]2COc4cc(OC)c(OC)cc4[C@@H]2C3=O)O1,5.01 µM (active),–

# System: not listed separately
# Test: Confirmation and Secondary Assay for Modulators of Hemoglobin Beta Chain Splicing at IVS2 654 locus (AID 910);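 also: HeLa cells stably carrying EGFP split by mutant beta-globin IVS2-654 intron; per-well total GFP intensity by laser scanning cytometry after 2-day treatment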
# Conditions: HeLa EGFP-654 splicing reporter, GFP fluorescence, 48 h; series mostly up to 46.1 µM
# Method in brief: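 Readout: per-well total peak green fluorescence (488 nm ex, 500–520 nm em) from objects 5–250 µm, reflecting correct splicing of an EGFP-654 reporter. Compounds were applied for 2 days at 37 °C to overnight-plated HeLa EGFP-654 cells; controls were DMSO and 500 nM IVS2-654 PNA.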
row,SMILES,Potency
1,COc1cc2ccc(=O)oc2c2ccoc12,inactive
2,CC1=C(O)C(=O)C=C2C1=CC=C1[C@]2(C)CC[C@@]2(C)C3C[C@](C)(C(=O)O)CC[C@@]3(C)CC[C@@]12C (stereo partly specified),inactive
3,C=C(C)C1Cc2c(ccc3c2OC2COc4cc(OC)c(OC)cc4C2C3=O)O1 (stereo unspecified),inactive

# Target: Alpha-galactosidase (Coffea arabica) (UniProt Q42656)
# Test: Counterscreen for Glucocerebrosidase Inhibitors: qHTS Assay for Coffee Bean alpha-Galactosidase at pH 4.5 (AID 957)
# Conditions: purified coffee bean alpha-galactosidase, fluorogenic substrate; series mostly up to 76.9 µM
# Method in brief: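 Green coffee bean enzyme (2 nM final) was incubated with compounds (0.7 nM to 77 uM) and 4-methylumbelliferyl alpha-D-galactopyranoside (80 uM final) in 50 mM citric acid, 0.005% Tween-20, pH 4.5, 20 min at room temperature; AC50 from Hill fits.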
# Chain of Alpha-galactosidase (Coffea arabica) (Q42656 whole entry, looked up): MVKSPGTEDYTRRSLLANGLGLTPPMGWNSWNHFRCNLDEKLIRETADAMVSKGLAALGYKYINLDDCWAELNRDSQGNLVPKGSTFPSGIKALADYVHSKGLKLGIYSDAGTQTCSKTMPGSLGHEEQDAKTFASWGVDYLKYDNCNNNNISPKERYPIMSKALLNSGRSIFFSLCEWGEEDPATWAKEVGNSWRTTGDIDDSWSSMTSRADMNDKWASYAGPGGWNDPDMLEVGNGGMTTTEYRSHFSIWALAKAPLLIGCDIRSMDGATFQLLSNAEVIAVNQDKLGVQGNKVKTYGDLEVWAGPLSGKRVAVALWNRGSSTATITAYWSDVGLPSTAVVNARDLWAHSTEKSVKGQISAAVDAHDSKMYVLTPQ
row,SMILES,outcome
1,O=C(O)C[C@@H]1CCCc2ccccc2[C@H]1O,inactive
2,CO[C@]1(C2=NCCN2)COc2ccccc2O1,inactive
3,Nc1ncnc2c1nc(Sc1ccc(Cl)cc1)n2[C@@H]1O[C@H]2COP(=O)(O)O[C@@H]2[C@H]1O,inactive
4,Cc1ccc(C(=O)O[C@@H](C(=O)O)[C@@H](OC(=O)c2ccc(C)cc2)C(=O)O)cc1 (tested in a mixture with another compound),inactive
5,COc1ccc([C@H]2Sc3ccccc3N(CCN(C)C)C(=O)[C@H]2OC(C)=O)cc1,inactive
6,C=CCN1CCc2cc(O)c(O)cc2[C@H](c2ccccc2)C1,inactive
7,CCCCCCCCCCCCCCC/C=C\[C@H](O)[C@@H](NC(=O)CCCCCCCCCCCCC)OC (tested in a mixture with another compound),inactive
8,CN=C(NC#N)Nc1ccc(C2=NNC(=O)C[C@@H]2C)cc1,inactive
9,Nc1ncnc2c1ncn2[C@@H]1O[C@@H](C(=O)NC2CC2)[C@H](O)[C@@H]1O,inactive
10,CCCCCCCCCCCCCCCCCC(=O)NC[C@@H](COP(=O)([O-])OCC[N+](C)(C)C)OCC,inactive
11,NCC[C@H]1CCC[C@H](CCN)N1,inactive
12,C[C@H](Oc1ccc(Oc2cnc3ccc(Cl)cc3n2)cc1)C(=O)O,inactive
13,c1ccc([C@@H]2CN3CCSC3=N2)cc1,inactive
14,OCCN1CCN(CC/C=C2\c3ccccc3Sc3ccc(C(F)(F)F)cc32)CC1,inactive
15,Nc1nc(Nc2ccccc2)nc2c1ncn2[C@@H]1O[C@@H](CO)[C@H](O)[C@@H]1O,inactive
16,NC(=O)C1=CN([C@@H]2O[C@@H](COP(=O)(O)OP(=O)(O)OC[C@@H]3O[C@H](n4cnc5c(N)ncnc54)[C@@H](OP(=O)(O)O)[C@@H]3O)[C@H](O)[C@@H]2O)C=CC1,inactive
17,N[C@H](CCC(=O)N[C@H](CSN=O)C(=O)NCC(=O)O)C(=O)O,inactive

row,SMILES,outcome
1,Nc1ncnc2c1nc(Br)n2[C@@H]1O[C@H]2COP(=O)(O)O[C@@H]2[C@H]1O,inactive
2,C[C@@H](CCc1ccc(O)cc1)NCCc1ccc(O)c(O)c1,inactive
3,CN1C[C@@H](C(=O)N[C@]2(C)O[C@]3(O)[C@H]4CCCN4C(=O)[C@H](Cc4ccccc4)N3C2=O)C[C@H]2c3cccc4[nH]cc(c34)C[C@@H]21,inactive
4,CN1CCN([C@@H]2Cc3ccccc3Sc3ccc(Cl)cc32)CC1,inactive
5,NC(=O)c1ncn([C@@H]2O[C@@H](CO)[C@@H](O)[C@H]2O)c1O,inactive
6,O[C@H](CN1CCN(c2cccc(Cl)c2)CC1)C(c1ccccc1)c1ccccc1,inactive
7,CN[C@@H](CC(C)C)C(=O)N[C@@H]1C(=O)N[C@H](CC(N)=O)C(=O)N[C@H]2C(=O)N[C@H]3C(=O)N[C@H](C(=O)N[C@H](C(=O)O)c4cc(O)cc(O)c4-c4cc3ccc4O)[C@H](O)c3ccc(c(Cl)c3)Oc3cc2cc(c3O[C@@H]2O[C@@H](CO)[C@@H](O)[C@@H](O)[C@H]2O[C@H]2C[C@](C)(N)[C@H](O)[C@H](C)O2)Oc2ccc(cc2Cl)[C@@H]1O,inactive
8,C[C@@H]1CCN=C(N)S1,inactive
9,C[C@@H]1O[C@@H](n2cc(F)c(=O)[nH]c2=O)[C@H](O)[C@@H]1O,inactive
10,C[C@H](NCCc1ccc(O)cc1)[C@@H](O)c1ccc(O)cc1,inactive
11,CC1CCN(CC[C@@H]2CCCN2S(=O)(=O)c2cccc(O)c2)CC1,inactive
12,CC(C)COC[C@H](CN(Cc1ccccc1)c1ccccc1)N1CCCC1,inactive
13,C/C=C1\C(=O)C[C@@H]2[C@@H]3CCC4=CC(=O)CC[C@@]4(C)[C@H]3CC[C@@]12C,inactive
14,N[C@@H](CO)C(=O)O,inactive
15,COc1cc2c(cc1O)CC[C@@H]1[C@@H]2CC[C@@]2(C)[C@H](O)CC[C@H]12,inactive
16,CC1=C(C(=O)O)N2C(=O)[C@@H](NC(=O)[C@@H](N)c3ccccc3)[C@@H]2SC1,inactive
17,CC(=O)O[C@@H]1[C@H]([N+]2(C)CCCCC2)C[C@@H]2[C@@H]3CC[C@@H]4C[C@@H](OC(C)=O)[C@H]([N+]5(C)CCCCC5)C[C@@]4(C)[C@H]3CC[C@]21C,inactive
